This passage reports z-score and composite z-score results from PubChem BioAssay.

Assay [1] in a line: optical density shifts of acrAB sulA E. coli – strain DRC41, OD650, 48 h, E. coli filamentation inducer project, primary screen (AID 1152).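 Note: E. coli MC1000 strain DRC41 lacking acrAB efflux pump and sulA.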 Conditions: higher = more signal, called active from +8 up or from −8 down.
The nature of assay [2]: probe aLefty1 binding on compound microarray – biochemical, small-molecule microarray, 635/667 nm fluorescence, primary screen (AID 1153).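 Note: score merges spot fluorescence with signal-to-noise ratio from the scanned slide images.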 Conditions: higher = more signal.
Assay [3] is described as follows: plasmodial surface anion channel blockers, osmotic lysis – cell-based, P. falciparum Indochina, OD700, 1 h, primary screen (AID 1154). The following applies: P. falciparum Indochina infected RBC osmotic lysis, higher = more signal, called active from +8 up or from −8 down.
The nature of assay [4]: plasmodial surface anion channel blockers, osmotic lysis – cell-based, P. falciparum Indochina, OD700, 2 h, primary screen (AID 1155).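 Note: lysis reports solute entry through the parasite surface anion channel PSAC.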 The following applies: P. falciparum Indochina infected erythrocytes, higher = more signal, called active from +8 up or from −8 down.
Assay [5] is described as follows: changes in parasitized red cell lysis, either direction – P. falciparum Indochina, OD700, 3 h, PSAC antagonist project, primary screen (AID 1156). Conditions: P. falciparum-infected erythrocytes, osmotic lysis, higher = more signal, called active from +8 up or from −8 down.
Assay [6] in a line: plasmodial surface anion channel blockers, osmotic lysis – cell-based, P. falciparum Indochina, OD700, 18 h, primary screen (AID 1157). Conditions: P. falciparum Indochina infected erythrocytes, osmotic lysis OD700, 18 h; higher = more signal, called active from +8 up or from −8 down.
Assay [7] can be described thus: S6 kinase pathway phospho-S6 level changes – cell-based, A549, cytoblot, luminescence, serum-stimulated, primary screen (AID 1158).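 Note: serum-stimulated A549 lung adenocarcinoma cells; signal is phosphorylated S6 detected by cytoblot immunostaining with HRP secondary.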 Conditions: 5 h, higher = more signal.
In assay [8] the target is NADPH oxidase 2 (Homo sapiens) (UniProt P04839). The assay can be described thus: compounds shifting NOX2 Amplex Red fluorescence – cell-based, HEK293-NOX2, PMA-stimulated, NOX inhibitor project, primary screen (AID 1159). Note: test concentration not given here. Conditions: 45 min, higher = more signal, called active from +8 up or from −8 down.
NADPH oxidase 2 (Homo sapiens), sequence (P04839 whole entry, looked up): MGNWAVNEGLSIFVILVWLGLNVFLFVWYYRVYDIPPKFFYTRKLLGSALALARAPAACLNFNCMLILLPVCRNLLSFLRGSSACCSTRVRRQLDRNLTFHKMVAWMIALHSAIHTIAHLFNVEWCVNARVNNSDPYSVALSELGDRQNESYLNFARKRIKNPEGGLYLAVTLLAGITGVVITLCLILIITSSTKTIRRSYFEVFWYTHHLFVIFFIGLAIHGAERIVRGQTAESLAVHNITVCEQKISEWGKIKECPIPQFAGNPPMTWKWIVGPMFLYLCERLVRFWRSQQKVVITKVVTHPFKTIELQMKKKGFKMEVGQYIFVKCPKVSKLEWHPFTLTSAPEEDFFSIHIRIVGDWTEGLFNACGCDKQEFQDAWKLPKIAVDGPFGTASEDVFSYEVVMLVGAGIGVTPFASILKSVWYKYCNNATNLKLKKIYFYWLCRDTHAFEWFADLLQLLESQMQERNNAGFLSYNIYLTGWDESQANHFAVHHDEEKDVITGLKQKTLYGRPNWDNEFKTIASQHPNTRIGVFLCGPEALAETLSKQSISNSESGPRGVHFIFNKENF
For assay [9], the target named is NADPH oxidase 4 (Homo sapiens) (UniProt Q9NPH5). The experiment in a line: compounds shifting NOX4 Amplex Red fluorescence – cell-based, HEK293-NOX4, tetracycline-induced, NOX inhibitor project, primary screen (AID 1160). Conditions: HEK293-NOX4, Amplex Red H2O2 fluorescence, 45 min; higher = more signal, called active from +8 up or from −8 down.
NADPH oxidase 4 (Homo sapiens), sequence (Q9NPH5 whole entry, looked up): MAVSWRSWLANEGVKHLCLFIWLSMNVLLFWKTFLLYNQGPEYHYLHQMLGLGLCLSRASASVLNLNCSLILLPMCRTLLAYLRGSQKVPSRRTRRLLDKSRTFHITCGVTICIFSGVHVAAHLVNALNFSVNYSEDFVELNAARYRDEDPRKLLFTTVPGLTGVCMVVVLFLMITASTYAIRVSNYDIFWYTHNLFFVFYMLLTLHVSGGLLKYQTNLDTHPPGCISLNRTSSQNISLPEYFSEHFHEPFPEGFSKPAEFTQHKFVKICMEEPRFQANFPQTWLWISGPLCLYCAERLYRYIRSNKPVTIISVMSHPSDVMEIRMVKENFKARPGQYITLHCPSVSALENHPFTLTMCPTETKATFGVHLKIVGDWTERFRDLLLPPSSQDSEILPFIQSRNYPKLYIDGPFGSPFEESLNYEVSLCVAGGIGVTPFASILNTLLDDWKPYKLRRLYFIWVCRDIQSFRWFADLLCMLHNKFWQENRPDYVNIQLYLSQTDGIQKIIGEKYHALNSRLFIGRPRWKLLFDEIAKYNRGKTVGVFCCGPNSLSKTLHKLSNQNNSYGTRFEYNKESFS
In assay [10] the target is NADPH oxidase 5 (Homo sapiens) (UniProt Q96PH1). The experiment in a line: compounds shifting NOX5 Amplex Red fluorescence – cell-based, HEK293-NOX5, NOX inhibitor project, primary screen (AID 1161). The following applies: HEK293-NOX5, ionomycin, 45 min, higher = more signal.
NADPH oxidase 5 (Homo sapiens), sequence (Q96PH1 whole entry, looked up): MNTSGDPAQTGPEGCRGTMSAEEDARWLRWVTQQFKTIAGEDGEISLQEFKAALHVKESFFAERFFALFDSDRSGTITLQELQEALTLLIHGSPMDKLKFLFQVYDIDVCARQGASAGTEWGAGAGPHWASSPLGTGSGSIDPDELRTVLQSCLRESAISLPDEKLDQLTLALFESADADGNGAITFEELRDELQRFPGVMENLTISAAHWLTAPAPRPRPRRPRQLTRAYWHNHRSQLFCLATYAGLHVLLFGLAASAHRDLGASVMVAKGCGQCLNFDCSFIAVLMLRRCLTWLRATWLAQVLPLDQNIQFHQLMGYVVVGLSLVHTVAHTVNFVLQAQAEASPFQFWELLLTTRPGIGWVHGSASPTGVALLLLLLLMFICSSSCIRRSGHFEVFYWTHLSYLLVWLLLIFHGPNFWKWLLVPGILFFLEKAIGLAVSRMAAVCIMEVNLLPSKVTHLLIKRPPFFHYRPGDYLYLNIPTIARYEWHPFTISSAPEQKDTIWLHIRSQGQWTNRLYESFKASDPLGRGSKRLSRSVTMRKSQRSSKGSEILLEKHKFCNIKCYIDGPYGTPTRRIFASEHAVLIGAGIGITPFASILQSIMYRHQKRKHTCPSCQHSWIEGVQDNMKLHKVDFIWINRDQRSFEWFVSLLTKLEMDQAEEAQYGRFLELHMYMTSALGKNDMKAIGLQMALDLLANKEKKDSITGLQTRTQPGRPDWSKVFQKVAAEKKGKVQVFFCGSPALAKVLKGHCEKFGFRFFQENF
The nature of assay [11]: compound effects on lung adenocarcinoma cell viability – A549, calcein-AM fluorescence, 48 h, basal, profiling panel (AID 1162). Note: test concentration not given here. Conditions: higher = more signal.
The nature of assay [12]: compound effects on differentiated 3T3-L1 adipocyte viability – cell-based, 3T3-L1 adipocytes, calcein-AM fluorescence, 48 h, basal, profiling panel (AID 1163). Note: test concentration not given here. The following applies: 3T3-L1 adipocytes viability, higher = more signal.
Assay [13] in a line: compound effects on hepatocellular carcinoma cell viability – HepG2, calcein-AM fluorescence, 48 h, basal, profiling panel (AID 1164). Note: test concentration not given here. Conditions: higher = more signal.
Assay [14] in a line: compound effects on multiple myeloma cell viability – MM1S, calcein-AM fluorescence, 48 h, basal, profiling panel (AID 1165). Note: test concentration not given here. Conditions: higher = more signal.
The nature of assay [15]: calcein-AM signal in unstimulated myeloma cells – cell-based, calcein-AM fluorescence, 48 h, PK04 Diversity Set, profiling panel (AID 1166).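 Note: cells grown under basal conditions without added stimulus; test concentration not given here.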 The following applies: RPMI8226 myeloma viability, higher = more signal.
Assay [16] is described as follows: JC-1 mitochondrial signal, unstimulated HepG2 cells – cell-based, JC-1 fluorescence, 24 h, 100 nL compound, profiling panel (AID 1167). Note: test concentration not given here. The following applies: HepG2 mitochondrial potential, higher = more signal.
A short description of assay [17]: JC-1 mitochondrial signal, unstimulated adipocytes – cell-based, JC-1 fluorescence, 3T3-L1 adipocytes, 24 h, 100 nL compound, profiling panel (AID 1168). Note: test concentration not given here. The following applies: JC-1 mitochondrial fluorescence, higher = more signal, called active from +8 up or from −8 down.
A short description of assay [18]: JC-1 mitochondrial signal, unstimulated myeloma cells – cell-based, JC-1 fluorescence, RPMI8226, 24 h, 100 nL compound, profiling panel (AID 1169). Note: test concentration not given here. The following applies: JC-1 mitochondrial potential fluorescence, higher = more signal.
The nature of assay [19]: JC-1 mitochondrial signal, unstimulated MM1S myeloma – cell-based, JC-1 fluorescence, 24 h, 100 nL compound, profiling panel (AID 1170). Note: test concentration not given here. Conditions: MM1S mitochondrial potential, higher = more signal.
Assay [20] can be described thus: resazurin metabolic signal in A549 cells – cell-based, resazurin fluorescence, 24 h, PK04 Diversity Set, profiling panel (AID 1171). Note: test concentration not given here. Conditions: A549 viability, higher = more signal, called active from +8 up or from −8 down.

Active and inactive are the calls of the source.

As to `CC(C)=CCCC(C)=CCON=C1C[C@@H](O)[C@@H](O)[C@@H]2[C@@H]3C(=O)N(C(C)(C)C)C(=O)[C@@H]3CC[C@H]12`, the z-score was 0.367 (inactive) in [1]; -0.22 (inactive) in assay [3]; 0.28 (inactive) in assay [4]; -0.921 (inactive) in [5]; -0.138 (inactive) in assay [6]; -0.443 in assay [7]. Moreover, the z-score in [8] was 0.799 (inactive); in [9] it was 0.427 (inactive); in assay [10], 0.0706; in [11], 0.0088; in [12], 0.729; in [13], -0.465. The z-score was 0.387 in [14]; -0.306 in assay [15]; -0.00723 in assay [16]; 0.111 (inactive) in assay [17]; -0.15 in [18]; 0.598 in [19]. Moreover, in assay [20], the z-score was -0.624 (inactive). In addition, the composite z-score in assay [2] is -0.0603.
In the case of `CCN1C(=O)[C@@H]2[C@H]3C(=CC[C@@H]2C1=O)C1(OCCCO1)[C@H]1O[C@H]1[C@H]3O`, the z-score was -0.721 (inactive) in assay [1]; 27.2 (active) in [3]; 12.1 (active) in assay [4]; 1.38 (inactive) in assay [5]; 1.18 (inactive) in assay [6]; -0.295 in assay [7]. For the same compound, the z-score was 0.104 (inactive) in assay [8]; -5.5 (inactive) in [9]; -5.86 in [10]; -4.56 in [11]; -1.03 in assay [12]; -4.61 in assay [13]. Besides, the z-score in assay [14] is -3.56; in assay [15], -3.24; in [16] it was -3.62; in assay [17] it was -5.63 (inactive); in assay [18] it was -1.04; in assay [19] it was -3.04. The z-score in assay [20] was -3.14 (inactive). The compound further had a composite z-score in assay [2] of 0.167.
Turning to `CCOC(=O)[C@H](Cc1ccccc1)NC(=O)CCC1CC(OC(=O)NCCc2ccc(F)cc2)CC2(CCCC(COC(=O)NCC3CCCCC3)O2)O1` (stereo not given in full), the z-score was 1.08 (inactive) in [1]; -0.0955 (inactive) in [3]; 0.672 (inactive) in assay [4]; 0.753 (inactive) in assay [5]; 0.416 (inactive) in assay [6]; 0.681 in assay [7]. Further, the z-score is 0.102 (inactive) in assay [8]; 1.12 (inactive) in assay [9]; 0.0102 in [10]; 1.35 in assay [11]; -0.78 in assay [12]; 0.901 in assay [13]. In addition, the z-score in assay [14] is -3.14; in assay [15], 0.219; in assay [16], 0.809; in assay [17], 0.367 (inactive); in assay [18] it was -0.0221; in assay [19] it was -1.29. For the same compound, in assay [20], the z-score is 0.384 (inactive). The compound further came in with a composite z-score in assay [2] of -0.0536.
As for `COc1cccc([C@H]2Oc3ccc(OC)cc3C(=NO[C@@H](C)c3cn([C@H](CO)Cc4ccccc4)nn3)[C@@H]2O)c1`, the z-score is -2.4 (inactive) in assay [1]; 2.52 (inactive) in [3]; 0.41 (inactive) in assay [4]; 1.19 (inactive) in assay [5]; 0.611 (inactive) in assay [6]; -0.15 in assay [7]. Further, the z-score in assay [8] is -0.0734 (inactive); in assay [9], -0.424 (inactive); in [10] it was -0.327; in [11], -0.53; in assay [12] it was 1.3; in assay [13] it was -0.55. Moreover, the z-score in [14] was 0.738; in [15] it was -0.631; in [16], -1.22; in [17], -1.1 (inactive); in assay [18] it was -0.722; in [19], 0.339. For the same compound, in [20], the z-score was -0.819 (inactive). Moreover, the composite z-score in assay [2] is -0.147.
Consider `COC(=O)[C@@H]1CC[C@H](C)[C@@H](c2ccc(C)cc2)N1C(=O)c1ccc(C=NO[C@H](C)c2cn([C@@H]3COC[C@H]3O)nn2)cc1`, for which the z-score is 0.153 (inactive) in assay [1]; 22.6 (active) in assay [3]; 3.19 (inactive) in [4]; 0.615 (inactive) in assay [5]; 1.52 (inactive) in assay [6]; -0.477 in [7]. For the same compound, the z-score is -0.166 (inactive) in [8]; 0.124 (inactive) in assay [9]; 0.196 in [10]; 0.278 in assay [11]; -1.16 in assay [12]; -0.482 in [13]. In addition, the z-score was 0.673 in assay [14]; -0.486 in [15]; -1.12 in assay [16]; -0.579 (inactive) in [17]; -0.916 in assay [18]; -0.985 in assay [19]. In addition, in assay [20], the z-score is 0.339 (inactive). In addition, in assay [2], the composite z-score was 0.109.
